Assay results reported in PubChem BioAssay AID686979 (National Center for Advancing Translational Sciences (NCATS), 2013).
The campaign covered roughly 420,000 compounds. About 50,000 (12%) were called active. Not shown: some 26% with an inconclusive outcome. Calls follow the shape of the dose curve; as a rule, active = well fitted inhibition curve with a large enough effect; inconclusive = small, poorly fitted or top-dose-only effect; inactive = flat fitted curve, though single readings scatter. For the sample, actives were picked, then their nearest neighbours and some compounds at random.

Assay: qHTS for Inhibitors of human tyrosyl-DNA phosphodiesterase 1 (TDP1): qHTS in cells in presence of CPT; also: nearly all actives have a fitted effect of over 55% in size
Conditions: chicken DT40 Tdp1-/-;hTDP1 cells + 20 nM CPT, ATP luminescence, 48 h; series mostly up to 46.2 µM; activity change, negative = growth inhibition: at the top concentration
How it was run: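 Chicken DT40 Tdp1-/- cells complemented with human TDP1, 400 cells/well, exposed to compounds plus 20 nM camptothecin for at least 48 h at 37 C; viability read as ATP content by CellTiter-Glo luminescence.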
% is scaled to controls: 0 for no effect and ±100 for the full control effect; potency is read from the fitted curve at half-maximal effect.

Row | SMILES | activity change, negative = growth inhibition | Potency
1 | O=C(Nc1ccc(F)cc1)C(=O)c1cn(CC(=O)N2CCOCC2)c2ccccc12 | 0.0894% (inactive) | –
2 | COC(=O)c1ccc(NC(=O)c2cc3c(CO)cnc(C)c3oc2=Nc2cccc(C(N)=O)c2)cc1 | 1.92% (inactive) | –
3 | CCc1nnc(NC(=O)c2ccco2)s1 | -0.358% (inactive) | –
4 | CC(=O)CC[C@@H](C)O[C@@H]1OC(C)[C@H](O)CC1O (some centres undefined) | 9.15% (inactive) | –
5 | COc1cccc(/C=N/Nc2ncc(C(F)(F)F)cc2Cl)c1O | – | 4.61 µM (active)
6 | CCCc1nnc(SCC(=O)N2C(C)CCCC2C)n1CC (centres undefined) | 4.32% (inactive) | –
7 | Cc1ccc(N2C(=O)CN=C2Nc2nc(C)cc(C)n2)cc1 | -2.45% (inactive) | –
8 | Cc1ccc(-c2csc(NC(=O)c3cnccn3)n2)cc1C | -0.532% (inactive) | –
9 | O=C1C(=O)N(CC2COc3ccccc3O2)c2ccccc21 (centres undefined) | – | 1.64 µM (active)
10 | Cc1nn(Cc2ccccc2)c(C)c1C(=O)N1CCN(CC(=O)Nc2ccccc2Cl)CC1 | – | 16.4 µM (active)
11 | O=C(Nc1cccc2cccnc12)c1cccc2c(Br)cccc12 | -12.4% (inactive) | –
12 | CCCCN(C(=O)C1=NN(c2cc(C)ccc2C)C(=O)CC1)c1c(N)n(CCC)c(=O)[nH]c1=O | -5.86% (inactive) | –
13 | COC(=O)C(NS(=O)(=O)c1ccc(F)cc1)c1ccccc1 (centres undefined) | -24.2% (inactive) | –
14 | O=C(NCCc1ccc2c(c1)OCCO2)c1cc2ccccc2o1 | – | 16.4 µM (active)
15 | Cc1nnc(N/N=C/c2ccccn2)[nH]c1=O | – | 4.61 µM (active)
16 | O=C(Nc1ccccc1-c1ccccc1)c1ccccc1[N+](=O)[O-] | -5.27% (inactive) | –
17 | Cc1csc2nc(COc3ccc(NC(=O)COc4ccccc4)cc3)cc(=O)n12 | -21.1% (inactive) | –
18 | O=C1CCC(C(=O)OCC(=O)Nc2ccc(OC(F)F)cc2)=NN1 | 3.87% (inactive) | –
19 | Cc1noc(C)c1-c1ccc(C(=O)NCc2ccncc2)c2occc12 | – | 9.2 µM (active)
20 | COc1cc(NC(=S)N2CCCC(C)C2)cc(OC)c1OC (centres undefined) | -22.1% (inactive) | –
21 | CC(=O)NNc1cc(=O)c2c(=O)n(C)c(=O)n(C)c2[nH]1 | -1.94% (inactive) | –
22 | O=C(COC(=O)c1cccc(Cl)c1)NC(=O)NCc1ccccc1 | -2.34% (inactive) | –
23 | CCN1C(=O)/C(=C\N2CCN(c3cccc(Cl)c3)CC2)SC1=S | -25.7% (inactive) | –

Row | SMILES | activity change, negative = growth inhibition | Potency
24 | O=C(NC(=S)Nc1ncccn1)c1ccccc1Br | -26.7% (inactive) | –
25 | COc1ccccc1NC(=O)CSc1nnc(CNC(=O)c2ccccc2F)o1 | 12% (inactive) | –
26 | CCOC(=O)c1[nH]ncc1CN1CCCC(C(=O)c2ccc(OC)cc2C)C1 (centres undefined) | 9.78% (inactive) | –
27 | Cc1ccc(S(=O)(=O)/N=C(\N)c2ccc(F)cc2)cc1 | 7.94% (inactive) | –
28 | O=C(OCC(=O)N1CCN(C(=O)c2ccco2)CC1)c1c(Cl)cccc1Cl | -3.35% (inactive) | –
29 | O=C(NCCc1ccccc1)c1c[nH]c2ccc(F)cc2c1=O | 9.16% (inactive) | –
30 | Cc1ccc2nc(-c3ccc(O)cc3)c(Nc3ccc4c(c3)OCO4)n2c1 | – | 23.1 µM (active)
31 | COC(=O)N(C)C[C@@H]1OCc2cnnn2CCCC(=O)N([C@@H](C)CO)C[C@@H]1C | -3.67% (inactive) | –
32 | COC(=O)c1cc(=O)n(-c2c(Cl)cc(C(F)(F)F)cc2Cl)[nH]1 | 6.68% (inactive) | –
33 | COc1ccc(NC(=O)CNC(=O)Cc2ccccc2)cc1OC | 1.52% (inactive) | –
34 | O=c1c(-c2ccccc2Cl)c[nH]n1-c1ccccc1 | -13.2% (inactive) | –
35 | c1ccc(C2c3[nH]c4ccccc4c3CCN2Cc2cccn2-c2cccnc2)nc1 (centres undefined) | -17.5% (inactive) | –
36 | COc1ccc(NC(=O)COC(=O)C2COc3ccccc3O2)cc1 (centres undefined) | -5.6% (inactive) | –
37 | Cc1cc(C(=O)NCCc2ccc(Cl)cc2)n(-c2ccccc2)n1 | – | 20.6 µM (active)
38 | COc1ccc(-c2[nH][nH]c(=O)c2NC(=O)c2ccc([N+](=O)[O-])cc2)cc1 | 1.08% (inactive) | –
39 | COc1ccc(-c2noc(CNC(=O)C(C)Oc3ccccc3)n2)cc1 (centres undefined) | -11.7% (inactive) | –
40 | CCN(CC)S(=O)(=O)c1ccc(NC(=O)CN(c2cccc(F)c2)S(C)(=O)=O)cc1 | -21.7% (inactive) | –
41 | Cn1cccc1/C=N/NC(=O)CNc1cccc2ccccc12 | 4.64% (inactive) | –
42 | CCNC(=S)NCC | 8.89% (inactive) | –
43 | S=C(NCc1cccnc1)Nc1ccc(Cl)cc1Cl | -0.527% (inactive) | –
44 | CCN(CC)C(CNC(=O)CSc1nnnn1-c1cccc(F)c1)c1ccco1 (centres undefined) | -20% (inactive) | –
45 | O=C(Cc1cccs1)Nc1ccc([N+](=O)[O-])cc1 | -28.9% (inactive) | –
46 | CCCn1c2ccccc2c2cnn(CC(=O)NCC3CCN(Cc4ccc(C)cc4)CC3)c(=O)c21 | – | 20.6 µM (active)

Row | SMILES | activity change, negative = growth inhibition | Potency
47 | COc1ccc(C(=O)Nc2cccc(NC(=O)c3ccc(OC)cc3OC)n2)c(OC)c1 | – | 20.6 µM (active)
48 | COc1cccc(OC)c1C(=O)Nc1ccc2c(c1)n(C)c(=O)n2C | 15.1% (inactive) | –
49 | COc1ccc(/C=N\NC(=O)c2sc(N)nc2C)cc1OC | -28.3% (inactive) | –
50 | CCOC(=O)c1cccc(NS(=O)(=O)c2cc(-c3cnc(C)o3)ccc2OC)c1 | – | 10.3 µM (active)
51 | O=C(Nc1ccc(S(=O)(=O)NCC2CCCO2)cc1)c1ccc(F)cc1 (centres undefined) | – | 14.6 µM (active)
52 | O=C(O)C1CCN1C1CCCCC1 (centres undefined) | 1.27% (inactive) | –
53 | COc1ccccc1-n1cn[nH]c1=S | – | 29.1 µM (active)
54 | NS(=O)(=O)c1ccc(NC(=S)N2CCCC2)cc1 | -3.82% (inactive) | –
55 | CCOC(=O)Cc1cc(=O)[nH]c(/N=C(\N)Nc2ccc(OC)cc2)n1 | -18.9% (inactive) | –
56 | O=C(NCc1cccc(Cl)c1)C1CCN(c2nnc(N3CCCC3=O)s2)CC1 | -13.8% (inactive) | –
57 | C/C(=N/NC(=O)CCc1ccccc1)c1ccco1 | -1.78% (inactive) | –
58 | CCN(c1ccccc1)S(=O)(=O)c1cc2c(cc1C)n(C)c(=O)c(=O)n2C | 11.4% (inactive) | –
59 | COc1ccccc1/C=N\Nc1cc(C)nc(-n2nc(C)cc2C)n1 | – | 6.51 µM (active)
60 | Cc1c(Cl)cccc1NC(=O)[C@@]1(CC(=O)O)CC(/C=C/c2ccccc2)=NO1 | 3.33% (inactive) | –
61 | COc1ccc(/C=C2\SC(=S)N(CCC(=O)Nc3ccccn3)C2=O)cc1OC | 10.6% (inactive) | –
62 | C#CCOCCOCCOCCNc1nc(N2CCN(C(=O)CCCCCCCCCCNC(=O)[C@H](CCCCN)n3cc(C)nn3)CC2)nc(N2CCN(C(=O)CCCCCCCCCCNC(=O)[C@H](CO)n3cc(CCCSC)nn3)CC2)n1 | – | 14.6 µM (active)
63 | CC(=O)c1cc(C#N)c(N2CC(C)OC(C)C2)nc1C (centres undefined) | 10.4% (inactive) | –
64 | Cc1noc(C)c1S(=O)(=O)N(C)C[C@H]1Oc2c(NC(=O)Nc3ccc4c(c3)OCO4)cccc2C(=O)N([C@H](C)CO)C[C@@H]1C | -4.03% (inactive) | –
65 | CC(C)CCN1CCC(C)(NC(=O)c2ccccc2)C1=O (centres undefined) | -24.9% (inactive) | –
66 | O=C(COC(=O)COc1cc(Cl)c(Cl)cc1Cl)NC1CC1 | -17.8% (inactive) | –
67 | O=c1[nH]c(CCl)nc2cc(-c3ccc(Cl)cc3)sc12 | – | 5.17 µM (active)
68 | Cc1ccc(S(=O)(=O)N2CCOCC2)cc1C(=O)Nc1ccccc1N1CCCC1 | -26.6% (inactive) | –
69 | S=C(Nc1cccc(Cl)c1)Nc1ccc2cn[nH]c2c1 | 1.54% (inactive) | –
